Source: PubChem BioAssay (Broad Institute)
Dyrk1A ADPGlo = inhibitors of rat Dyrk1A kinase; Q63470; 0.43% of 310,000 active; ADP-Glo luminescence, NFATc1 peptide; inhibition, % at 12.5 µM;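 also: plate controls were vehicle with enzyme for no effect and no enzyme for full effect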
miR122 inh = miR-122 inhibition in Huh7 cells; Huh7 miR-122 Renilla luciferase sensor, 48 h; neutral wells = 0, positive control = 100; activation (reporter increase), % at 12.5 µM; AID 602342; 0.3% of 340,000 active;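 active = mean replicate activation score at least 90 and every replicate individually at or above 90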;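 also: higher luciferase means less miR-122 activity so hits act as miR-122 inhibitors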
GSIS activator = GLuc luminescence reporter in INS-1E cells, primary screen for activators of glucose-dependent secretion of insulin. INS-1E GLuc reporter insulin secretion, 2-3 h. 0.61% of 370,000 active. activation, % at 16.6 µM;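 active = lowest replicate activation of at least 40%, so every replicate reaches that level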;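 also: 0% = median of neutral control wells and 100% = median of IBMX positive control wells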
Wnt act = Wnt/beta-catenin pathway activation; Wnt/beta-catenin reporter cell assay, activator, plate reader; activation, % at 9.35 µM; 1.2% of 300,000 active; in the data active = activation above about 30%, passing the limit was not always enough;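 also: 0% = neutral control wells and 100% = positive control wells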
MITF act = increases MITF-driven TRPM1 promoter luciferase signal; SK-MEL-5 TRPM1-promoter luciferase, 24 h; % of positive control, neutral wells = 0; AID 588334; 0.75% of 300,000 active; activation, % at 12.5 µM;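 active = mean activation of at least 80% with every replicate also reaching 80%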;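 also: 0% = neutral control wells and 100% = parthenolide positive control wells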
NSD2 HMT inh = inhibitors of human histone methyltransferase NSD2; O96028; NSD2 peptide methylation, AlphaScreen, 120 min; inhibition, % at 12.5 µM; 0.54% of 310,000 active; AID 743445
Target sequence (O96028 whole entry, looked up): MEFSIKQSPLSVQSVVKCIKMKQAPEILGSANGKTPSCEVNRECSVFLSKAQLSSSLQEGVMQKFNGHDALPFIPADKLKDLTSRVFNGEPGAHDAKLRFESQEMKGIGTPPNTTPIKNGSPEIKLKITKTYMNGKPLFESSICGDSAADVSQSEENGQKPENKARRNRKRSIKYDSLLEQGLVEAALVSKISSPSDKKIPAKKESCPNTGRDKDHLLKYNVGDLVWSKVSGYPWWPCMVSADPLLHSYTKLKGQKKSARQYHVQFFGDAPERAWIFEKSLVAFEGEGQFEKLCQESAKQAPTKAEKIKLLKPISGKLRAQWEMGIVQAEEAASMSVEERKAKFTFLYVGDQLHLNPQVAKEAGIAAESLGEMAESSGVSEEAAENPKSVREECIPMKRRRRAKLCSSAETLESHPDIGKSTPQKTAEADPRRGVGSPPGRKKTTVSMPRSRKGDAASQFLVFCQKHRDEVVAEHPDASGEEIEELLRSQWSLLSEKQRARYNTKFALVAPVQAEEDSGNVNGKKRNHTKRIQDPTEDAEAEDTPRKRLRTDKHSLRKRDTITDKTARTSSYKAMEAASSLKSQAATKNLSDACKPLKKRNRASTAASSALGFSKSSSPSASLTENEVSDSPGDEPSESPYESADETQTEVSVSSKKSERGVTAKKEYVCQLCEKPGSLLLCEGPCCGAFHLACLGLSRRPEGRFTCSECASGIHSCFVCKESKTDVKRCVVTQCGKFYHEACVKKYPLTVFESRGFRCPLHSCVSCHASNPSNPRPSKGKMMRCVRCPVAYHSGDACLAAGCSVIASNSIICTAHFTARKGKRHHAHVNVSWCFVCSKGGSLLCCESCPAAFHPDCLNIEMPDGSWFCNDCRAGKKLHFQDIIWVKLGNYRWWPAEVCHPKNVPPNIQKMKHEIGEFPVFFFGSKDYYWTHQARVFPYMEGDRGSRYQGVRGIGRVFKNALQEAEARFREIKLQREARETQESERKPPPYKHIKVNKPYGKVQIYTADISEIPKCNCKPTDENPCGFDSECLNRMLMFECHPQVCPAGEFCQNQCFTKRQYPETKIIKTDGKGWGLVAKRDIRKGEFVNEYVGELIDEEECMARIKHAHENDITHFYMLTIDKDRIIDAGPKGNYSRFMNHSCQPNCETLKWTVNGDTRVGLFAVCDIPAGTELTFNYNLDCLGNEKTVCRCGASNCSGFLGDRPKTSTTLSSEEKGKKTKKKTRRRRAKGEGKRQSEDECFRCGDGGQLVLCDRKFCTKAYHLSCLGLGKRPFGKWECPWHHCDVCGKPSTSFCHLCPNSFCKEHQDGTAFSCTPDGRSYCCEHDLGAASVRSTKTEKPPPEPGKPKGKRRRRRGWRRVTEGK
Numbers without * were called inactive; u = inconclusive; x = not tested or not shown; [ ] = dose if it differs, or a comment. This is a sample that favours compounds with a hit; in the whole collection about 2.4% have one here. Rule as the data show it, unless noted: active = inhibition above about 50%; inactive = the rest.

SMILES	Dyrk1A ADPGlo	miR122 inh	GSIS activator	Wnt act	MITF act	NSD2 HMT inh
CN1CCN(C(=O)C[C@H]2CC[C@@H]3[C@H](COC[C@@H](O)CN3C(=O)Nc3ccc(F)cc3)O2)CC1	x	-2[16.7 µM]	4	x	x	x
Cn1cc(CNCc2cn[nH]c2-c2ccc(F)cc2)c(-c2ccc3c(c2)OCCO3)n1	-4	x	-4	37*	-1	1
CCc1ccc(C(=O)NC2CCCCC2)s1	2	3	x	x	96*	-2
FC(F)(F)c1cnc(Oc2cccc3ccccc23)c(Cl)c1	-2	x	-6	-1	1	5
CC(=O)Cn1cnc2sc(-c3ccccc3)cc2c1=O	12	-11	x	37*	88*	0
Cc1ccc(-c2cc(N)n(-c3ccc(C)cc3)n2)cc1	1	-1	x	x	87*	-3
CO[C@H]1CC[C@@H]2CCN(C)C(=O)[C@H](C)[C@@H](OC)CN(C)C(=O)c3cc(C#N)ccc3OC[C@H]1O2	x	x	9	x	x	x
Cc1c(CC(=O)N[C@H](C(=O)O)C(C)C)c(=O)oc2cc3c(cc12)CCC(C)(C)O3	-1	-3	18	35*	60	1
Cc1ccc(C(=O)CSc2nnc3ccccn23)c(C)c1	-9	x	-6	33*	12	1
O=C(c1ccccc1)N1CC2(C1)[C@@H](c1ccccc1)[C@@H](CO)N2Cc1cccnc1	x	x	-5	x	x	x
CN(C)/C=C/C=C1C(=O)CCCC1=O	-5	-3	x	73*	-3	5
COc1ccc(NC(=O)Nc2ccc3oc(C)nc3c2)cc1	0	x	10	40*	44	-3
CC(C)NC(=O)Nc1ccc2c(c1)C(=O)N([C@H](C)CO)C[C@@H](C)[C@H](CN(C)Cc1ccccc1)O2	x	5[16.7 µM]	7	x	x	x
CCOC1=C2[C@H](c3cccc(Cl)c3)N(S(=O)(=O)c3ccc(C)cc3)C[C@H]2n2c(=O)n(-c3ccccc3)c(=O)n2C1	x	u	-17	-2	x	x
CCc1nc(SCC(=O)c2ccccc2)c2c(=O)n(C)c(=O)n(C)c2n1	-5	-1	41*	-2	-5	-4
COc1ccccc1-c1ccc([C@@H]2[C@@H](C#N)N(C(=O)C3CC3)[C@H]2CO)cc1	x	x	15	x	x	x
Cc1noc(C)c1S(=O)(=O)Nc1ccc2c(c1)C(=O)N([C@H](C)CO)C[C@H](C)[C@H](CN(C)C(=O)Nc1ccc(F)cc1)OCCCC[C@@H](C)O2	x	3[16.7 µM]	12	x	x	x
Oc1ccc(-c2cn3c(n2)SCC3)cc1	29	3	x	x	19	1
CCOc1cc(NC(=O)c2ccccn2)c(OCC)cc1NC(=O)c1ccccc1	-2	-5	3	0	-6	0
CC(C)(C)n1ncc2c(=O)n(CC(=O)OCc3ccccc3)cnc21	5	2	-31	x	-11	3
COc1ccc(NC(=O)CSc2ccccn2)c([N+](=O)[O-])c1	x	-1	-2	39*	x	14
CN1CCN(c2ccc(-c3ccnn3C(=O)Nc3ccccc3)cc2)CC1	2	x	-3	44*	49	3
COc1cc(C(=O)Nc2ccc3c(c2)OCCO3)ccc1OC(F)F	12	-8	20	0	98*	-5
CN(CC(=O)Nc1ccc(F)cc1)C(=O)COC(=O)c1cccc(N(C)C)c1	-4	-1	-2	41*	x	-3
O=C(NCC[C@H]1CC[C@@H](NC(=O)c2ccc3c(c2)OCO3)[C@@H](CO)O1)Nc1cc(F)ccc1F	x	-3[16.7 µM]	-4	x	x	x
SMILES	Dyrk1A ADPGlo	miR122 inh	GSIS activator	Wnt act	MITF act	NSD2 HMT inh
O=C(Nc1nnc(-c2ccc(Cl)cc2)o1)NC1CCCCC1	x	-1	59*	x	6	0
CC1(C(=O)NCc2cccc3ccccc23)CCN1Cc1ccc(OC(F)(F)F)cc1 (stereo not drawn)	x	2	203*	-2	x	1
Cc1ccc2c(c1)COc1c3ccc(C(=O)N[C@@H](CO)C(C)C)cc3nn1-2	9	-3	2	34*	114*	x
N/C(=N\OC(=O)c1ccccc1Cl)c1ccc(Cl)cc1	-6	5	x	x	45	-6
O=C(O)c1ccc2c(c1)C(=O)N(c1ccc(OCc3ccccc3)cc1)C2=O	x	-3	x	0	x	1
C[C@@H]1CCCCO[C@H](CN(C)C(=O)c2ccccc2)[C@H](C)CN([C@H](C)CO)C(=O)c2cc(NC(=O)C3CCCCC3)ccc2O1	x	1[16.7 µM]	-19	x	x	x
N=C1/C(=C/c2ccc(-c3cccc(C(=O)O)c3)o2)C(=O)N=C2SC(CC(=O)N3CCOCC3)=NN12	79*	-4	23	8	13	84*
CC(=O)N1CCCCN2[C@H](C1)[C@@H](c1ccc(Br)cc1)[C@@H]2CO	x	7[16.7 µM]	8	x	x	x
COc1ccc(CNc2nc3ccccc3n2C)c(O)c1	-1	-3	12	u	93*	-2
C=CCNc1ncnc2c1ncn2[C@H]1CN(Cc2cc(OC)c(OC)c(OC)c2)C[C@@H](CO)O1	x	1	42*	0	x	-3
CC(/C=N/Nc1nc2ccccc2[nH]1)=C\c1ccccc1	1	x	-23	53*	0	0
CC(=O)Nc1cccc(C(=O)OCC(=O)c2ccccc2Cl)c1	x	x	-7	47*	52	-2
CCCNC(=O)N(C)C[C@H]1Oc2ncc(C#Cc3ccncc3)cc2C(=O)N([C@@H](C)CO)C[C@H]1C	x	-2[16.7 µM]	-3	x	x	x
O=c1[nH]c(/C=C/c2ccc(Br)cc2)nc2ccccc12	-2	x	1	45*	71	0
COc1cc(/C=C/C(=O)OCC(=O)NCc2cccs2)ccc1OC(F)F	-1	x	46*	-2	-4	1
Cc1cc(N2CCOCC2)ccc1/C=C1/SC(=O)NC1=O	2	x	-50	24	56	1
CN(Cc1ccccc1)c1ncnc2c1cnn2-c1ccccc1	0	-5	-5	26	85*	-3
CCOc1ccc(-c2nnc(SCC(=O)N3CCN(c4ccccc4)CC3)o2)cc1	-2	-5	4	-3	-3	x
N/C(=N\c1nc2ccccc2o1)NC(=O)c1ccc(Cl)cc1	-1	0	-2	x	1	-4
Cc1ccc2cc(C#N)c(SCC(=O)N3CCCC3)nc2c1	2	-4	7	33*	67	-2
CC1=C(C#N)c2nc(N)c(C#N)c(C)c2/C1=C\c1ccc(OCC(=O)O)c(Cl)c1	12	x	-4	1	-8	57*
O=C(O)c1ccc(N/N=C/c2cc3ccccc3nc2Cl)cc1	43	x	-1	29	88*	3
Cc1ccc(NC(=S)c2ccc(N(C)C)cc2)cc1	-5	7	-33	46*	14	4
C[C@@H]1CN([C@H](C)CO)C(=O)c2cccc(NS(=O)(=O)c3cn(C)cn3)c2O[C@@H]1CN(C)Cc1ccc(Cl)c(Cl)c1	x	0[16.7 µM]	15	x	x	x
O=C(N/N=C/c1ccc(Br)cc1)c1ccc(Br)o1	-1	x	-12	56*	103*	-1
